Assay outcomes: PubChem BioAssay, National Center for Advancing Translational Sciences (NCATS)
HPGD block: HPGD (human) dehydrogenase inhibition. purified HPGD, NADH fluorescence kinetic, PGE2 substrate. Potency, µM, inactives show at the top dose activity change, negative = inhibition, usual class: inhibitors. hit rate 4.3% among 150,000. AID 894; active = well fitted inhibition curve with a large enough effect, not every such curve was filed as active; inconclusive = small, poorly fitted or top-dose-only effect, or another doubt; inactive = no such curve, though single readings can be large or run the other way; note: potency is the fitted concentration of half-maximal effect; % is set by controls: 0 for no effect and ±100 for the full control effect
Target sequence (P15428 whole entry, looked up): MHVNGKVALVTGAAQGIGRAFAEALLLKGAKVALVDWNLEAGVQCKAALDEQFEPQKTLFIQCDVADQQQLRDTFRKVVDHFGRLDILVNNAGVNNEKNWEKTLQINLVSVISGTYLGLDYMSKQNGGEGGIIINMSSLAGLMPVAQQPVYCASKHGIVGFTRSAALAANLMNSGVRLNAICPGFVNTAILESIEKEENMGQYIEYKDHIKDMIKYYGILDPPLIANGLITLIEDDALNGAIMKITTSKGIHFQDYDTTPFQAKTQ
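NADH formation kinetics: reaction with 30 uM PGE2 and 1 mM NAD+ (final), 20 nM enzyme, Tris-HCl pH 8 with Tween 20, after 15 min compound preincubation at room temperature. Fluorescence change, last versus first of five reads.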
HTT ATP protect: protects HTT-Q103 PC12 cells, measured by ATP; Potency, µM (series often up to 56.4 µM), for the others: cytoprotection (ATP increase), usual class: activators; hit rate 0.14% among 230,000; PC12 HTT-Q103 induced, cytoprotection, ATP luminescence, 40 h; AID 1471; note: potency is the fitted concentration of half-maximal effect; % of control where 0% means no effect; nearly all actives have a fitted effect of over 45% in size
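Huntington model: PC12 line, ecdysone-inducible HTTQ103 exon1–GFP, tebufenozide 100 nM. Test articles in a dose series. Endpoint luminescence from cellular ATP.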
ALDH1A1 block: inhibitors of human aldehyde dehydrogenase 1A1; P00352; Purified ALDH1A1, NADH fluorescence, propionaldehyde substrate; Potency, µM (titrated, usually from 75.3 µM), for the others: at the top dose activity, negative = inhibition, hits mostly inhibitors; hit rate 7.3% among 220,000; AID 1030; active = well fitted inhibition curve with a large enough effect, not every such curve was filed as active; inconclusive = small, poorly fitted or top-dose-only effect, or another doubt; inactive = no such curve, though single readings can be large or run the other way;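 note: potency is the fitted concentration of half-maximal effect; plate controls were no enzyme wells and a reference inhibitor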
Target sequence (P00352 whole entry, looked up): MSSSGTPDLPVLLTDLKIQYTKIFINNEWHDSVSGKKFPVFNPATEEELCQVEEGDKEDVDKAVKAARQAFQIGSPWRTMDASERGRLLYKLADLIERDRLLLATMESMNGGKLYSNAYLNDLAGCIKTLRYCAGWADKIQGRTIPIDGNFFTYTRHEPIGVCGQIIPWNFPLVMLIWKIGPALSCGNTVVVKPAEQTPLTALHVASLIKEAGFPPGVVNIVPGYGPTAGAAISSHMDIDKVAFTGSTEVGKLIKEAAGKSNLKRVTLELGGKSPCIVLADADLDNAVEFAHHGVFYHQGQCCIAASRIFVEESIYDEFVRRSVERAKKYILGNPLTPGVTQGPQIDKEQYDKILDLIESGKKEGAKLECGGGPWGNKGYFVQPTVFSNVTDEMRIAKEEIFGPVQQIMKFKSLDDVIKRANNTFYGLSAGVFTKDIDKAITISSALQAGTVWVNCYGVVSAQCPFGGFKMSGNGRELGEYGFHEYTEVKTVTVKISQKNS
IMPase Li inh: IMPase inhibition in cells with lithium potentiation; CHO-M1 cells, IP1 TR-FRET (IP-One), carbachol + lithium; Potency, µM (top dose mostly 59.4 µM), for the others: at the highest dose activity, negative = IMPase inhibition, actives largely listed as inhibitors; hit rate 0.35% among 210,000;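 note: IP1 builds up when IMPase is blocked and the TR-FRET signal falls; potency is the fitted concentration of half-maximal effect; plate controls were basal vehicle for no effect and high inhibitor control for full effect; nearly all actives have a fitted effect of over 50% in size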
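IP1 accumulation measured by competitive TR-FRET in lysed CHO-M1 cells after 30 min compound exposure at 37C, with a small lithium addition to potentiate weak responses. Hill-equation AC50 from ratio and donor-channel data.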
HttQ103 aggreg: inhibitors of mutant huntingtin aggregate formation in PC12 cells; Potency, µM (top dose mostly 46.1 µM), for the others: at the top dose activity change, negative = inhibition, hits mostly inhibitors; PC12 HttQ103-GFP aggregates, Acumen cytometry, 40 h; hit rate 1.1% among 220,000; note: potency is the fitted concentration of half-maximal effect; % is set by controls: 0 for no effect and ±100 for the full control effect; nearly all actives have a fitted effect of over 60% in size
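Aggregate formation scored by laser-scanning cytometer (488 excitation, 500–530 emission) in lysed PC12 cells expressing Q103-GFP after 100 nM tebufenozide induction; library tested in dose series, with ATPLite reagent added in the multiplex.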
IMPase inh: cell-permeable inhibitors of inositol monophosphatase (IMPase); P97697; CHO-M1 cells, IP1 accumulation, HTRF TR-FRET ratio; 120,000 tested, under 10 active; inhibition (IP1 accumulation), % at 46.1 µM; active = well fitted curve in the direction sought with a large enough effect in the signal ratio, not every such curve was filed as active; inconclusive = small, poorly fitted or top-dose-only effect, or a change in a side signal; inactive = no such curve, though single readings can be large or run the other way; the % refers to the signal ratio;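 note: cells stimulated with carbachol in lithium chloride buffer; plate controls were DMSO basal wells for no effect and reference inhibitor wells for full effect; higher means more IMPase inhibition seen as more IP1 and lower FRET ratio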
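CHO-M1, 2000 cells/well, cultured 16–30 h; cpd up to 46 uM; carbachol (50 uM solution, stimulation buffer w/ 50 mM LiCl, pH 7.4), 30 min 37C; IP-One TR-FRET, 10 min RT; Ex 320/Em 665, 620; Hill-fit AC50.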
Numbers without * were called inactive; ? = inconclusive; nt = no result given; [ ] = remark or other dose. Compounds with a hit are over-represented: about 9.4% of the library has one in this group of screens. Unless noted, calls come from the whole dose curve; as a rule, active = well fitted curve in the direction sought with a large enough effect; inconclusive = small, poorly fitted or top-dose-only effect, or another doubt; inactive = no such curve, though single readings can be large; an effect the other way counts as inactive or inconclusive.

SMILES | HPGD block | HTT ATP protect | ALDH1A1 block | IMPase Li inh | HttQ103 aggreg | IMPase inh
COC(=O)C(C(=O)OC)C1c2ccccc2C=C(C)N1C(=O)OC (centres undefined) | -7% | 5%[10 µM] | 11%[13.5 µM] | 2% | nt | nt
c1ccc2c(Cn3nnc4ccccc43)cccc2c1 | 28µM* | -11% | ? | 29%[38.3 µM] | -20% | 25
Cc1ccccc1-c1n[nH]c(=S)n1Cc1ccccc1 | nt | -9% | -1% | 9% | 23% | nt
O=C(Nc1ccc2c(c1)C(=O)N(c1ccccc1)C2=O)C1CCCO1 (centres undefined) | -10% | -5%[10 µM] | 14µM* | -4% | -2% | 7
COc1cc(NC(=S)Nc2cccnc2)cc(OC)c1 | 28µM* | 2%[10 µM] | 32µM* | -7% | -7% | 10
COc1ccc2c(CC(=O)NCc3cccs3)coc2c1 | nt | -40% | -11% | 2% | 17% | nt
Cc1cc(C)nc(/N=C(\N)C2=C(O)CC(C)(C)CC2=O)n1 | -5% | -9% | 3.2µM* | -10%[38.3 µM] | 2% | -3
CC(=O)c1cc(NC(=O)c2ccc(C)cc2)c(=O)oc1/C=C/N(C)C | -9% | -3%[10 µM] | ? | 20% | 1% | 24
Cc1nc(SCCC(=O)O)c2ccccc2n1 | -10% | 10%[1.9 µM] | 12% | 13µM* | 25% | ?
Cc1ccc(N2C(=O)C3C(C2=O)N2CCCN2C3c2ccccc2)cc1C (centres undefined) | nt | nt | -4% | 2% | nt | nt
Cc1ccc(Oc2nc3ccccn3c(=O)c2/C=C(\C#N)c2nc3ccccc3s2)c(C)c1 | nt | nt | nt | nt | nt | 0
COc1ccc(NC(=O)CCN2C(=O)C3C4CCC(C4)C3C2=O)cc1 (centres undefined) | -9% | 13%[0.074 µM] | 13µM* | -8% | 12% | nt
CCOc1ccc(CN2CCCC(CNC(=O)c3ccc(F)cc3)C2)cc1CO (centres undefined) | nt | -5%[10 µM] | 2% | 14% | -8%[9.22 µM] | nt
Cc1ccc(NC(=O)c2scc3c2CCCC3)cc1 | -8% | nt | -11% | 1% | -12% | nt
O=C(O)c1ccccc1CSC1=NCCS1 | nt | -21% | 20µM* | -1% | 2% | nt
CCOC(=O)C(CCc1ccccc1)NC(C)C(=O)N1Cc2ccccc2CC1C(=O)O (centres undefined) | -7% | -34% | -8% | 13% | 13% | nt
Cc1cc(C)nc(SCNC(=O)c2ccc(F)cc2)n1 | 14µM* | 2% | 4% | -5%[38.3 µM] | 0% | 8
Cn1c(COc2ccc(Cl)cc2)nnc1SCc1ncc(-c2ccccc2)o1 | -5% | -49%[10 µM] | 20µM* | 28%[38.3 µM] | 15%[9.22 µM] | 5
Cc1cccc(-n2c(=S)[nH]c3nc4c(cc3c2=O)COC(C)(C)C4)c1 | nt | 20%[10 µM] | 0.71µM* | nt | 7%[9.22 µM] | nt
COCCNC(=O)c1ccc(-n2c(=O)c(=O)[nH]c3ccccc32)cc1 | -21% | nt | -1% | nt | nt | nt
CC(C)N(C(=O)CSc1nnc(NC(=O)c2cccs2)s1)C(C)C | -13% | -12%[1.9 µM] | 8% | -2% | 7% | 3
CC(=O)Oc1ccc(C(=C2CCCCC2)c2ccc(OC(C)=O)cc2)cc1 | nt | 19% | nt | nt | 12% | nt
O=[N+]([O-])c1ccc(N2CCN(C(=S)Nc3ccc(F)cc3F)CC2)cc1 | nt | -12% | 11µM* | 16% | 11% | nt
CC(OC(=O)c1cccs1)C(=O)NCc1ccccc1 (centres undefined) | -5% | 2%[10 µM] | 5% | -5%[38.3 µM] | 13% | 6
S=C(NCC1CCCO1)Nc1ccc(Cl)cc1 (centres undefined) | -26% | 16%[0.074 µM] | -15% | -3% | -12% | nt
SMILES | HPGD block | HTT ATP protect | ALDH1A1 block | IMPase Li inh | HttQ103 aggreg | IMPase inh
CCOC(=O)c1c(N)n(-c2ccc(Cl)c(Cl)c2)c2nc3ccccc3nc12 | nt | nt | nt | nt | nt | 19
COC(=O)c1ccc(C2C(C#N)=C(N)Oc3cc(C)n(C)c(=O)c32)cc1 (centres undefined) | -12% | -12%[0.074 µM] | 25µM* | -7%[38.3 µM] | 10% | 5
COc1ccc(-n2c(C)c([N+](=O)[O-])c3ccc(O)c(CN4CCCCC4)c32)cc1 | -16% | -7% | ? | -13%[38.3 µM] | 10µM* | 11
Cn1c(/C(C#N)=C/c2ccc(C(F)(F)F)cc2)nc2ccccc21 | nt | nt | nt | nt | nt | -5
COCCNC(=O)/C(C#N)=C/c1cc(C)n(C2CCCCC2)c1C | nt | -117% | ? | 1% | -5% | nt
CCCc1cc(C(=O)Nc2sc3c(c2C#N)CCC3)no1 | 28µM* | 9%[10 µM] | 11µM* | 5% | 24% | 8
CCN(CC)C(=O)c1cc(-c2ccccc2OC)on1 | ? | 0% | 14µM* | -7%[38.3 µM] | -16% | 9
CCN1CCCc2cc(CN(CCN3CCOCC3)C(=S)Nc3ccc(C)cc3)ccc21 | nt | -45% | 6.3µM* | 22% | 5% | nt
CCn1c(SCC(=O)NCCc2ccccc2)nnc1-c1cccs1 | 28µM* | 0% | -5% | 9%[38.3 µM] | 10% | -4
Cc1cc(O)c(C(C)C)cc1NC1=NS(=O)(=O)c2ccccc21 | 8% | 23% | ? | 5%[38.3 µM] | -8% | -2
CCOc1ccc(NC2c3ccccc3C(=O)N2Cc2ccc3c(c2)OCO3)cc1 (centres undefined) | 28µM* | -60% | ? | 14%[38.3 µM] | ? | 17
O=C(/C=C/c1ccco1)NCCCN1CCN(CCCNC(=O)/C=C/c2ccco2)CC1 | -2% | 2%[0.074 µM] | 0% | 16% | -19% | nt
C/C(=N/NC(=O)c1cc(-c2ccc(Cl)s2)[nH]n1)c1ccco1 | nt | 0%[10 µM] | nt | nt | 7%[9.22 µM] | nt
Cn1c(=O)oc2cc(S(=O)(=O)Nc3ccc4c(c3)OCCO4)ccc21 | ? | -9% | -1% | -4%[38.3 µM] | 35µM* | ?
O=C(CCCNS(=O)(=O)c1ccccc1)NCc1ccco1 | -4% | 19%[1.9 µM] | -10% | 3%[38.3 µM] | 8% | -10
CCC(OC(=O)c1cccs1)C(=O)NCc1ccco1 (centres undefined) | -15% | -3%[10 µM] | 22µM* | 27%[38.3 µM] | -4% | 6
Cc1nn(-c2ccccc2)c(Cl)c1C(=O)NCCN(C)C | nt | -3% | -6% | -6% | 0% | nt
O.O.O.O.O.O.O.O=S(=O)([O-])[O-].[Co+2] | -2% | -11% | ? | -17% | 29% | nt
COc1cccc(Cn2nnc(C(=O)Nc3ccc(C)cc3)c2N)c1 | -34% | -15% | ? | ? | 4% | 2
Clc1cc(Cl)cc(C2=N[C@@H](Cc3ccccc3)CO2)c1 | -2% | -38% | -6% | 2% | nt | nt
O=C(Nc1ccc(S(=O)(=O)Nc2nccs2)cc1)c1ccc(F)c(S(=O)(=O)N2CCOCC2)c1 | nt | nt | 5µM* | 5% | 1% | nt
